Reference: PubChem BioAssay (NCATS)
Records with an inconclusive call do not appear. Unmarked numbers belong to inactive results. Calls follow the shape of the dose curve; as a rule, active = well fitted curve in the direction sought with a large enough effect; inconclusive = small, poorly fitted or top-dose-only effect, or another doubt; inactive = no such curve, though single readings can be large; an effect the other way counts as inactive or inconclusive.

These compounds were tested against Aldehyde dehydrogenase, mitochondrial (Homo sapiens) (UniProt P05091) (assay: qHTS for Inhibitors of the Aldehyde Dehydrogenase Family (ALDH2) Primary screen (AID 2061308;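 also: plate controls were vehicle for no effect and reference inhibitor for full effect; nearly all actives have a fitted effect of over 55% in size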)). Details: ALDH2 enzyme inhibition qHTS, 1536-well; series mostly up to 56 µM; activity change, negative = inhibition: at the top concentration.

Question: How did the “activity change, negative = inhibition” value turn out when Cc1ccc(OCCn2c(CCNC(=O)c3ccc(C)cc3)nc3ccccc32)cc1 was run?
Answer: -5.5%

Question: Which “activity change, negative = inhibition” value does the source give for O=C(Nc1ccc(-c2cccnc2)nc1)c1cccs1 here?
Answer: -5.49%

Question: Which “activity change, negative = inhibition” value does the source give for Cc1ccc(CCCn2c(CCNC(=O)C3CCCCC3)nc3ccccc32)cc1 here?
Answer: -9.95%

Question: With FC(F)(F)c1cc(-c2ccc(CNc3nc(-c4ccccc4C(F)(F)F)nc4ccccc34)cc2)cc(C(F)(F)F)c1 as the compound, how does the “activity change, negative = inhibition” value read?
Answer: -11.2%

Question: How did the “activity change, negative = inhibition” value turn out when CC(=O)Nc1ccc(S(=O)(=O)N2CCN(c3ccc(C(C)=O)cc3)CC2)cc1 was run?
Answer: 9.46%

Question: Which “activity change, negative = inhibition” value does the source give for CCn1c2ccccc2c2cc(Nc3ccnc(NCCCN4CCOCC4)n3)ccc21 here?
Answer: 23.6%

Question: How did the “activity change, negative = inhibition” value turn out when Cc1cc(N[S+](=O)([O-])c2ccc(NC(=O)Cc3nc4ccc(Cl)cc4[nH]3)cc2)no1 was run?
Answer: -4.32%

Question: With NCCCC(=O)Nc1ccc(Cl)cc1C(=O)c1ccc[nH]1 as the compound, how does the “activity change, negative = inhibition” value read?
Answer: 3.6%

Question: How did the “activity change, negative = inhibition” value turn out when Cc1cc2c(s1)c1cnn(Cc3ccc(Br)cc3F)c(=O)c1n2C was run?
Answer: -6.38%

Question: Which “activity change, negative = inhibition” value does the source give for Cc1cc2c(s1)c1cnn(Cc3c(F)cccc3F)c(=O)c1n2C here?
Answer: 9.94%

Question: How did the “activity change, negative = inhibition” value turn out when O=C(c1ccc[nH]1)c1cc(Cl)ccc1NC(=O)[C@@H]1CCCN1 was run?
Answer: -17.9%

Question: With Cc1ccc(-c2ccc(=O)n(CC(=O)NCCc3ccc(O)cc3)n2)cc1 as the compound, how does the “activity change, negative = inhibition” value read?
Answer: 3.76%

Question: With COc1cccc(OC)c1C1=Nn2c(nnc2-c2ccccc2O)SC1 as the compound, how does the “activity change, negative = inhibition” value read?
Answer: 2.59%

Question: How did the “activity change, negative = inhibition” value turn out when Fc1cc(Nc2nc(-c3ccncc3)nc3ccccc23)ccc1-c1cccnc1 was run?
Answer: -8.3%

Question: With Cc1cnc(-c2ccccc2C(C)C)nc1NCC1CCN(c2cnccn2)CC1 as the compound, how does the “activity change, negative = inhibition” value read?
Answer: 8.01%

Question: With CCNC(=O)c1ccc(-c2ccc3ncnc(NCC4CCCO4)c3c2)o1 (stereo not given) as the compound, how does the “activity change, negative = inhibition” value read?
Answer: 1.21%

Question: For O=C1CCCC2=C1C(c1ccncc1Cl)N=C(Nc1nc3ccccc3o1)N2 (stereo not given), which “activity change, negative = inhibition” value is on record?
Answer: 3.52%

Question: How did the “activity change, negative = inhibition” value turn out when O=C(/C=C/c1ccccc1Br)NCCc1nc2ccccc2[nH]1 was run?
Answer: -3.38%

Question: For COc1ccccc1NC(=O)C(OC(=O)CNC(=O)c1ccccc1)c1ccccc1 (stereo not given), which “activity change, negative = inhibition” value is on record?
Answer: 7.13%

Question: Which “activity change, negative = inhibition” value does the source give for CO[C@H]1/C=C/[C@@](C)(O)/C=C/C(=O)O[C@H](C)[C@@H](C)CC/C=C/1C here?
Answer: -21%

Question: For Cc1ccc(NC(=O)CN2C(=O)N/C(=C\c3cccn3-c3ccc([S+](N)(=O)[O-])cc3)C2=O)cc1, which “activity change, negative = inhibition” value is on record?
Answer: -0.0885%

Question: With CC(=O)Nc1oc(-c2cccc3ccccc23)nc1C#N as the compound, how does the “activity change, negative = inhibition” value read?
Answer: -4.52%

Question: Which “activity change, negative = inhibition” value does the source give for CC(=O)O[C@@H]1CC2C(C)(C)C(=O)C=C[C@]2(C)C2CC[C@@]3(C)[C@H](c4ccoc4)OC(=O)[C@H]4O[C@]43[C@@]21C (stereo not given in full) here?
Answer: 3.79% [at 28 µM]

Question: Cc1cc(-c2ccccc2)n2ncc(C(=O)Nc3ccccc3Sc3ccccc3)c2n1 was tested. Which “activity change, negative = inhibition” value did it give?
Answer: 18.2%

Question: How did the “activity change, negative = inhibition” value turn out when O=C(NC1CCCc2c1cnn2-c1ccc(F)cc1F)c1ccc(C2(C(F)(F)F)N=N2)cc1 (stereo not given) was run?
Answer: -11.2%

Question: CC#CC(=O)Nc1ccc2ncnc(Nc3cccc(Br)c3)c2c1 was tested. Which “activity change, negative = inhibition” value did it give?
Answer: -4.15%

Question: With CCNc1ncnc2ccc(-c3ccc4c(c3)OCO4)cc12 as the compound, how does the “activity change, negative = inhibition” value read?
Answer: 12.7%

Question: For Cc1cccc(CNc2ccnc(-c3ccc(F)cc3F)n2)c1, which “activity change, negative = inhibition” value is on record?
Answer: 16.5%

Question: For CC(=O)NC(c1cc(F)c2cccnc2c1O)C(C)C (stereo not given), which “activity change, negative = inhibition” value is on record?
Answer: -16.2%

Question: Cc1cccc(NC(=O)CN2CCC(c3ccccn3)CC2)c1 was tested. Which “activity change, negative = inhibition” value did it give?
Answer: -7.96%

Question: c1ccc2c(Nc3ccn[nH]3)nc(-c3ccncc3)nc2c1 was tested. Which “activity change, negative = inhibition” value did it give?
Answer: -7.47%

Question: How did the “activity change, negative = inhibition” value turn out when Cc1ccc(/C=C/C(=O)Nc2cccc([S+](=O)([O-])Nc3ccccc3F)c2)cc1 was run?
Answer: 5.55%

Question: With COC1=CC(=O)C[C@@H](C)[C@@]12Oc1c(Cl)c(OC)cc(OC)c1C2=O as the compound, how does the “activity change, negative = inhibition” value read?
Answer: 10.7%

Question: How did the “activity change, negative = inhibition” value turn out when O=C1CCCc2cc(S(=O)(=O)Nc3cnccc3C(=O)Nc3nc(-c4ccccc4)cs3)ccc2N1 was run?
Answer: 0.172%

Question: For O=S(=O)(Nc1nccs1)c1ccc(NCc2cccc(O)c2)cc1, which “activity change, negative = inhibition” value is on record?
Answer: -6.18%

Question: O=C(OC/C=C/CSc1nnc(-c2cccc3ccccc23)o1)c1ccc(F)cc1 was tested. Which “activity change, negative = inhibition” value did it give?
Answer: 3.01%

Question: How did the “activity change, negative = inhibition” value turn out when Cn1c2cc(CO)sc2c2cnn(Cc3ccccc3F)c(=O)c21 was run?
Answer: 13.2%

Question: With c1csc(CCNc2ncnc3ccc(-c4ccc5c(c4)OCO5)cc23)c1 as the compound, how does the “activity change, negative = inhibition” value read?
Answer: -3.06%

Question: For O=C(Nc1ccc(Cl)cc1)Nc1cccc(-c2cccc(N3CCCC3)n2)c1, which “activity change, negative = inhibition” value is on record?
Answer: 6.62%

Question: For O=C1CCc2cc(S(=O)(=O)Nc3cccc(Oc4ccccc4)c3)ccc2N1, which “activity change, negative = inhibition” value is on record?
Answer: 11%

The compounds below were run against Retinaldehyde dehydrogenase 3 (Homo sapiens) (UniProt P47895) (assay: qHTS for Inhibitors of the Aldehyde Dehydrogenase Family (ALDH1A3) Primary screen (AID 2061315;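 also: plate controls were DMSO vehicle for no effect and reference inhibitor for full effect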)). Details: ALDH inhibition qHTS; series mostly up to 56 µM; activity change, negative = inhibition: at the top concentration.

Question: For Cc1ccc(OCCn2c(CCNC(=O)c3ccc(C)cc3)nc3ccccc32)cc1, which “activity change, negative = inhibition” value is on record?
Answer: -0.817%

Question: Which “activity change, negative = inhibition” value does the source give for O=C(Nc1ccc(-c2cccnc2)nc1)c1cccs1 here?
Answer: -2.49%

Question: For Cc1ccc(CCCn2c(CCNC(=O)C3CCCCC3)nc3ccccc32)cc1, which “activity change, negative = inhibition” value is on record?
Answer: 2.75%

Question: FC(F)(F)c1cc(-c2ccc(CNc3nc(-c4ccccc4C(F)(F)F)nc4ccccc34)cc2)cc(C(F)(F)F)c1 was tested. Which “activity change, negative = inhibition” value did it give?
Answer: -17.5%

Question: For CC(=O)Nc1ccc(S(=O)(=O)N2CCN(c3ccc(C(C)=O)cc3)CC2)cc1, which “activity change, negative = inhibition” value is on record?
Answer: -23.5%

Question: Which “activity change, negative = inhibition” value does the source give for CCn1c2ccccc2c2cc(Nc3ccnc(NCCCN4CCOCC4)n3)ccc21 here?
Answer: 55.2%

Question: Cc1cc(N[S+](=O)([O-])c2ccc(NC(=O)Cc3nc4ccc(Cl)cc4[nH]3)cc2)no1 was tested. Which “activity change, negative = inhibition” value did it give?
Answer: 16.2%

Question: NCCCC(=O)Nc1ccc(Cl)cc1C(=O)c1ccc[nH]1 was tested. Which “activity change, negative = inhibition” value did it give?
Answer: 7.38%

Question: For Cc1cc2c(s1)c1cnn(Cc3ccc(Br)cc3F)c(=O)c1n2C, which “activity change, negative = inhibition” value is on record?
Answer: -0.368%

Question: How did the “activity change, negative = inhibition” value turn out when Cc1cc2c(s1)c1cnn(Cc3c(F)cccc3F)c(=O)c1n2C was run?
Answer: 3.21%

Question: Which “activity change, negative = inhibition” value does the source give for O=C(c1ccc[nH]1)c1cc(Cl)ccc1NC(=O)[C@@H]1CCCN1 here?
Answer: 5.03%

Question: Which “activity change, negative = inhibition” value does the source give for Cc1ccc(-c2ccc(=O)n(CC(=O)NCCc3ccc(O)cc3)n2)cc1 here?
Answer: -10.3%

Question: Which “activity change, negative = inhibition” value does the source give for COc1cccc(OC)c1C1=Nn2c(nnc2-c2ccccc2O)SC1 here?
Answer: 23.3%

Question: Which “activity change, negative = inhibition” value does the source give for Fc1cc(Nc2nc(-c3ccncc3)nc3ccccc23)ccc1-c1cccnc1 here?
Answer: -2.75%

Question: For Cc1cnc(-c2ccccc2C(C)C)nc1NCC1CCN(c2cnccn2)CC1, which “activity change, negative = inhibition” value is on record?
Answer: 8.56%

Question: CCNC(=O)c1ccc(-c2ccc3ncnc(NCC4CCCO4)c3c2)o1 (stereo not given) was tested. Which “activity change, negative = inhibition” value did it give?
Answer: -25.1%

Question: With O=C1CCCC2=C1C(c1ccncc1Cl)N=C(Nc1nc3ccccc3o1)N2 (stereo not given) as the compound, how does the “activity change, negative = inhibition” value read?
Answer: 13%

Question: O=C(/C=C/c1ccccc1Br)NCCc1nc2ccccc2[nH]1 was tested. Which “activity change, negative = inhibition” value did it give?
Answer: 5.02%

Question: COc1ccccc1NC(=O)C(OC(=O)CNC(=O)c1ccccc1)c1ccccc1 (stereo not given) was tested. Which “activity change, negative = inhibition” value did it give?
Answer: -1.09%

Question: CO[C@H]1/C=C/[C@@](C)(O)/C=C/C(=O)O[C@H](C)[C@@H](C)CC/C=C/1C was tested. Which “activity change, negative = inhibition” value did it give?
Answer: 3.95%

Question: For Cc1ccc(NC(=O)CN2C(=O)N/C(=C\c3cccn3-c3ccc([S+](N)(=O)[O-])cc3)C2=O)cc1, which “activity change, negative = inhibition” value is on record?
Answer: 13.4%

Question: CC(=O)Nc1oc(-c2cccc3ccccc23)nc1C#N was tested. Which “activity change, negative = inhibition” value did it give?
Answer: 1.5%

Question: CC(=O)O[C@@H]1CC2C(C)(C)C(=O)C=C[C@]2(C)C2CC[C@@]3(C)[C@H](c4ccoc4)OC(=O)[C@H]4O[C@]43[C@@]21C (stereo not given in full) was tested. Which “activity change, negative = inhibition” value did it give?
Answer: -6.25% [at 28 µM]

Question: For Cc1cc(-c2ccccc2)n2ncc(C(=O)Nc3ccccc3Sc3ccccc3)c2n1, which “activity change, negative = inhibition” value is on record?
Answer: 9.34%

Question: O=C(NC1CCCc2c1cnn2-c1ccc(F)cc1F)c1ccc(C2(C(F)(F)F)N=N2)cc1 (stereo not given) was tested. Which “activity change, negative = inhibition” value did it give?
Answer: 2.49%

Question: Which “activity change, negative = inhibition” value does the source give for CC#CC(=O)Nc1ccc2ncnc(Nc3cccc(Br)c3)c2c1 here?
Answer: -0.0736%

Question: How did the “activity change, negative = inhibition” value turn out when CCNc1ncnc2ccc(-c3ccc4c(c3)OCO4)cc12 was run?
Answer: -2.9%

Question: Cc1cccc(CNc2ccnc(-c3ccc(F)cc3F)n2)c1 was tested. Which “activity change, negative = inhibition” value did it give?
Answer: 0.832%

Question: CC(=O)NC(c1cc(F)c2cccnc2c1O)C(C)C (stereo not given) was tested. Which “activity change, negative = inhibition” value did it give?
Answer: -0.363%

Question: Cc1cccc(NC(=O)CN2CCC(c3ccccn3)CC2)c1 was tested. Which “activity change, negative = inhibition” value did it give?
Answer: -14.8%

Question: With c1ccc2c(Nc3ccn[nH]3)nc(-c3ccncc3)nc2c1 as the compound, how does the “activity change, negative = inhibition” value read?
Answer: 1.35%

Question: Which “activity change, negative = inhibition” value does the source give for Cc1ccc(/C=C/C(=O)Nc2cccc([S+](=O)([O-])Nc3ccccc3F)c2)cc1 here?
Answer: -1.26%

Question: COC1=CC(=O)C[C@@H](C)[C@@]12Oc1c(Cl)c(OC)cc(OC)c1C2=O was tested. Which “activity change, negative = inhibition” value did it give?
Answer: 3.57%

Question: For O=C1CCCc2cc(S(=O)(=O)Nc3cnccc3C(=O)Nc3nc(-c4ccccc4)cs3)ccc2N1, which “activity change, negative = inhibition” value is on record?
Answer: 7.19%

Question: For O=S(=O)(Nc1nccs1)c1ccc(NCc2cccc(O)c2)cc1, which “activity change, negative = inhibition” value is on record?
Answer: 0.0248%

Question: With O=C(OC/C=C/CSc1nnc(-c2cccc3ccccc23)o1)c1ccc(F)cc1 as the compound, how does the “activity change, negative = inhibition” value read?
Answer: 4.93%

Question: With Cn1c2cc(CO)sc2c2cnn(Cc3ccccc3F)c(=O)c21 as the compound, how does the “activity change, negative = inhibition” value read?
Answer: 2.1%

Question: Which “activity change, negative = inhibition” value does the source give for c1csc(CCNc2ncnc3ccc(-c4ccc5c(c4)OCO5)cc23)c1 here?
Answer: 3.38%

Question: How did the “activity change, negative = inhibition” value turn out when O=C(Nc1ccc(Cl)cc1)Nc1cccc(-c2cccc(N3CCCC3)n2)c1 was run?
Answer: 0.0016%

Question: Which “activity change, negative = inhibition” value does the source give for O=C1CCc2cc(S(=O)(=O)Nc3cccc(Oc4ccccc4)c3)ccc2N1 here?
Answer: 5.78%
